Reference: the supplement of paper PMC10849652
The full data set covers some 8,800 targets. This sample favours those with a hit. About 0.5% of all pairs of compound and target were hits.

Legend:
Test in all cases: log2 fold change, soluble protein after heating vs DMSO (PISA); higher = thermal stabilisation; K562 lysate, 10 uM; active = over 0.2 and 3.5 SD of the protein, either way, in both replicates (recomputed)
lapatinib = compound: CS(=O)(=O)CCNCc1ccc(-c2ccc3ncnc(Nc4ccc(OCc5cccc(F)c5)c(Cl)c4)c3c2)o1 [lapatinib]
Outline: (§1)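 Dounce homogenisation of K562 pellets in PBS pH 7.4 with 1 mM MgCl2 produced a crude extract, used at 1 mg/mL protein. Exposure to 10 μM compound lasted 30 min, and aliquots were then heated for 3 min across 48°C-58°C, pooled and brought to 0.5% NP-40 at 4°C. The supernatant after 21,000xg for 90 min was quantified by TMTpro 16plex LC-MS/MS with channel sums equalised. Duplicate values are given as log-two fold change in thermal stability relative to solvent controls.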

pictilisib = compound: CS(=O)(=O)N1CCN(Cc2cc3nc(-c4cccc5[nH]ncc45)nc(N4CCOCC4)c3s2)CC1 [pictilisib]
Outline: as §1

crizotinib = compound: C[C@@H](Oc1cc(-c2cnn(C3CCNCC3)c2)cnc1N)c1c(Cl)ccc(F)c1Cl [crizotinib]
Outline: as §1

[1] = compound: C[C@H](C1=CC=C(C=C1)C(=O)NC2=C3C=CNC3=NC=C2)N
Outline: as §1

duvelisib = compound: C[C@H](Nc1ncnc2nc[nH]c12)c1cc2cccc(Cl)c2c(=O)n1-c1ccccc1 [duvelisib]
Outline: as §1

gandotinib = compound: Cc1cc(Nc2cc(CN3CCOCC3)c3nc(C)c(Cc4ccc(Cl)cc4F)n3n2)n[nH]1 [gandotinib]
Outline: as §1

tozasertib = compound: Cc1cc(Nc2cc(N3CCN(C)CC3)nc(Sc3ccc(NC(=O)C4CC4)cc3)n2)n[nH]1 [tozasertib]
Outline: as §1

doramapimod = compound: Cc1ccc(-n2nc(C(C)(C)C)cc2NC(=O)Nc2ccc(OCCN3CCOCC3)c3ccccc23)cc1 [doramapimod]
Outline: as §1

bafetinib = compound: Cc1ccc(NC(=O)c2ccc(CN3CC[C@H](N(C)C)C3)c(C(F)(F)F)c2)cc1Nc1nccc(-c2cncnc2)n1 [bafetinib]
Outline: as §1

[2] = compound: Cc1cccc(CC(=O)N2CCc3c2ccc(-c2cn(C)c4ncnc(N)c24)c3F)n1
Outline: as §1

nilotinib = compound: Cc1cn(-c2cc(NC(=O)c3ccc(C)c(Nc4nccc(-c5cccnc5)n4)c3)cc(C(F)(F)F)c2)cn1 [nilotinib]
Outline: as §1

[3] = compound: Cc1nc(Nc2n[nH]c3c2CN(C(=O)N[C@H](CN(C)C)c2ccccc2)C3(C)C)c2sccc2n1
Outline: as §1

dasatinib = compound: Cc1nc(Nc2ncc(C(=O)Nc3c(C)cccc3Cl)s2)cc(N2CCN(CCO)CC2)n1 [dasatinib]
Outline: as §1

[4] = compound: Cc1ncc(-c2ccnc(Nc3ccc(S(C)(=O)=O)cc3)n2)n1C(C)C
Outline: as §1

[5] = compound: Cn1cc(-c2ccc3c(c2)CCN3C(=O)Cc2cccc(C(F)(F)F)c2)c2c(N)ncnc21
Outline: as §1

quisinostat = compound: Cn1cc(CNCC2CCN(c3ncc(C(=O)NO)cn3)CC2)c2ccccc21 [quisinostat]
Outline: as §1

tipifarnib = compound: Cn1cncc1[C@@](N)(c1ccc(Cl)cc1)c1ccc2c(c1)c(-c1cccc(Cl)c1)cc(=O)n2C [tipifarnib]
Outline: as §1

[6] = compound: NC(=O)Nc1cc(-c2cccc(F)c2)sc1C(=O)N[C@H]1CCCNC1
Outline: as §1

[7] = compound: NC(=O)c1cnc(N[C@@H]2CCCC[C@@H]2N)nc1Nc1cccc(-n2nccn2)c1
Outline: as §1

[8] = compound: NC1(c2ccc(-c3nc4ccn5c(=O)[nH]nc5c4cc3-c3ccccc3)cc2)CCC1
Outline: as §1

Measured: log2 fold change

WIPI1 (UniProt Q5MNZ9)
Sequence of UniProt Q5MNZ9 (Q5MNZ9 whole entry, looked up): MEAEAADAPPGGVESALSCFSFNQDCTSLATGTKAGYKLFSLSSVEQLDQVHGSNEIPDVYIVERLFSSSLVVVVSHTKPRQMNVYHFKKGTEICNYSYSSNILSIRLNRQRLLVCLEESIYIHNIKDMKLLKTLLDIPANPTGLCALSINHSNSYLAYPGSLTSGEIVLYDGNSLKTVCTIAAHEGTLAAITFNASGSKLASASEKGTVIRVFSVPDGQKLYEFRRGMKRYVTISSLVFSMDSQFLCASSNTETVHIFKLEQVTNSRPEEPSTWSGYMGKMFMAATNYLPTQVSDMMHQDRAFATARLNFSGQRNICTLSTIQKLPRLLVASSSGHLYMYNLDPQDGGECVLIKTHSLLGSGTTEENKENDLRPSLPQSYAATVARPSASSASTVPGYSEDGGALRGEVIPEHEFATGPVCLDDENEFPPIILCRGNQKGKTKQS
inactive: lapatinib -0.021 | pictilisib -0.003 | crizotinib 0.058 | [1] -0.013 | duvelisib -0.014 | gandotinib 0.017 | tozasertib 0.039 | doramapimod -0.013 | bafetinib -0.038 | [2] -0.038 | nilotinib 0.011 | [3] -0.198 | dasatinib 0.06 | [5] -0.028 | quisinostat 0.013 | tipifarnib 0.003 | [6] -0.011 | [7] 0.009 | [8] 0.011
active: [4] 0.314

VPS16 (UniProt Q9H269)
inactive: lapatinib -0.014 | pictilisib 0.005 | crizotinib -0.08 | [1] -0.019 | duvelisib 0.013 | gandotinib -0.024 | tozasertib 0.004 | doramapimod -0.013 | bafetinib -0.051 | [2] 0.03 | nilotinib 0 | [3] 0.011 | dasatinib -0.013 | [4] 0.014 | [5] 0.021 | quisinostat -0.095 | tipifarnib -0.012 | [6] 0.022 | [7] 0.004 | [8] 0.009

VPS41 (UniProt P49754)
Sequence of UniProt P49754 (P49754 whole entry, looked up): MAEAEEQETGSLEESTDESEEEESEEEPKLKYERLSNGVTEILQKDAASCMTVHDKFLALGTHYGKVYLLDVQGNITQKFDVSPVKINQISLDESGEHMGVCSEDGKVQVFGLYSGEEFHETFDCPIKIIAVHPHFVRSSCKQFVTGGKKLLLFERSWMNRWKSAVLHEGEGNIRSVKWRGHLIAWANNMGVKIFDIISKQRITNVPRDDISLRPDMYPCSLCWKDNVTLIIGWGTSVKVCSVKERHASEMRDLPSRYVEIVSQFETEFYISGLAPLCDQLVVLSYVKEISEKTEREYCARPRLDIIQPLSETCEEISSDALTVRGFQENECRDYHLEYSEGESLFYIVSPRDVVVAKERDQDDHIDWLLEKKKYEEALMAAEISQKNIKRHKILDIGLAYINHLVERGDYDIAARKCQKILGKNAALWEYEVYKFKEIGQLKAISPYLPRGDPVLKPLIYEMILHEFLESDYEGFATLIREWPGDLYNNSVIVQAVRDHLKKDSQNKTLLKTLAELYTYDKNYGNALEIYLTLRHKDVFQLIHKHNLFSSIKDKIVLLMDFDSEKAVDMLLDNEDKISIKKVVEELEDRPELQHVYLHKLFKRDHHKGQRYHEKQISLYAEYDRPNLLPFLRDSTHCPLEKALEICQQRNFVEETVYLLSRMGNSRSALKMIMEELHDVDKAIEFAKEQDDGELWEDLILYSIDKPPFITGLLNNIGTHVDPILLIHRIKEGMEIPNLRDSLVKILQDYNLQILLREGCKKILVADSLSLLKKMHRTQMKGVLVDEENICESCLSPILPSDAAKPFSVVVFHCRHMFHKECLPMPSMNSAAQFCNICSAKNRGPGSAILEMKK
inactive: lapatinib -0.018 | pictilisib -0.046 | crizotinib -0.011 | [1] 0.079 | duvelisib -0.021 | gandotinib -0.093 | tozasertib 0.047 | doramapimod 0.023 | bafetinib -0.021 | [2] -0.05 | nilotinib 0.034 | [3] 0.014 | dasatinib -0.038 | [4] 0.001 | [5] 0.057 | quisinostat -0.048 | tipifarnib -0.029 | [6] 0.029 | [7] 0.001 | [8] -0.009

VASP (UniProt P50552)
Sequence of UniProt P50552 (P50552 whole entry, looked up): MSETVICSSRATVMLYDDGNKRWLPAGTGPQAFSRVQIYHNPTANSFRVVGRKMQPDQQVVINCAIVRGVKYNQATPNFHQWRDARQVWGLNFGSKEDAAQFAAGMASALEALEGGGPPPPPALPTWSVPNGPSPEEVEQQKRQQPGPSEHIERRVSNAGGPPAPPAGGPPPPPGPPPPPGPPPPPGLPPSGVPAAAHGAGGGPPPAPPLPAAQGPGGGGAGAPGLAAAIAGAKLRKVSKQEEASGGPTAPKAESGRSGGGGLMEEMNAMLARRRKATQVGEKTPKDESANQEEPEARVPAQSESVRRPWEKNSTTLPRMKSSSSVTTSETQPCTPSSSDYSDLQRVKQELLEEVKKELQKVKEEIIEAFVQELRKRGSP
inactive: lapatinib -0.006 | pictilisib 0.004 | crizotinib 0.007 | [1] -0.017 | duvelisib 0.047 | gandotinib 0.005 | tozasertib 0.019 | doramapimod -0.004 | bafetinib 0.136 | [2] 0.009 | nilotinib -0.025 | [3] -0.002 | dasatinib -0.061 | [4] -0.014 | [5] -0.001 | quisinostat 0.012 | tipifarnib 0.008 | [6] -0.012 | [7] -0.006 | [8] 0.013

UQCRC2 (UniProt P22695)
Sequence of UniProt P22695 (P22695 whole entry, looked up): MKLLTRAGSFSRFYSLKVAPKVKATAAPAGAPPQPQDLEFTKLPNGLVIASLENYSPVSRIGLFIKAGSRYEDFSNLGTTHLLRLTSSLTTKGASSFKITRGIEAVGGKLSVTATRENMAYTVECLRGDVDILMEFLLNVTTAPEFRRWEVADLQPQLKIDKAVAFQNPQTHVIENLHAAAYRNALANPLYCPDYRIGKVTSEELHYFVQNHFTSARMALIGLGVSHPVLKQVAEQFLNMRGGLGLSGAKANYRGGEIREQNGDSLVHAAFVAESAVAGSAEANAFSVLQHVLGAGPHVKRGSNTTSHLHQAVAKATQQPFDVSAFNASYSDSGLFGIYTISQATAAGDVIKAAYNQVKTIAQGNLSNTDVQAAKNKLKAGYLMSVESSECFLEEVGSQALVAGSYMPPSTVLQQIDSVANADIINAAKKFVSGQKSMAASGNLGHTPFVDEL
inactive: lapatinib -0.04 | pictilisib -0.008 | crizotinib 0.019 | [1] -0.011 | duvelisib 0.001 | gandotinib -0.004 | tozasertib -0.025 | doramapimod -0.027 | bafetinib -0.05 | [2] -0.007 | nilotinib 0.034 | [3] -0.028 | dasatinib 0 | [4] 0.004 | [5] -0.043 | quisinostat 0.007 | tipifarnib -0.011 | [6] 0.02 | [7] -0.008 | [8] 0.011

UNC45A (UniProt Q9H3U1)
Sequence of UniProt Q9H3U1 (Q9H3U1 whole entry, looked up): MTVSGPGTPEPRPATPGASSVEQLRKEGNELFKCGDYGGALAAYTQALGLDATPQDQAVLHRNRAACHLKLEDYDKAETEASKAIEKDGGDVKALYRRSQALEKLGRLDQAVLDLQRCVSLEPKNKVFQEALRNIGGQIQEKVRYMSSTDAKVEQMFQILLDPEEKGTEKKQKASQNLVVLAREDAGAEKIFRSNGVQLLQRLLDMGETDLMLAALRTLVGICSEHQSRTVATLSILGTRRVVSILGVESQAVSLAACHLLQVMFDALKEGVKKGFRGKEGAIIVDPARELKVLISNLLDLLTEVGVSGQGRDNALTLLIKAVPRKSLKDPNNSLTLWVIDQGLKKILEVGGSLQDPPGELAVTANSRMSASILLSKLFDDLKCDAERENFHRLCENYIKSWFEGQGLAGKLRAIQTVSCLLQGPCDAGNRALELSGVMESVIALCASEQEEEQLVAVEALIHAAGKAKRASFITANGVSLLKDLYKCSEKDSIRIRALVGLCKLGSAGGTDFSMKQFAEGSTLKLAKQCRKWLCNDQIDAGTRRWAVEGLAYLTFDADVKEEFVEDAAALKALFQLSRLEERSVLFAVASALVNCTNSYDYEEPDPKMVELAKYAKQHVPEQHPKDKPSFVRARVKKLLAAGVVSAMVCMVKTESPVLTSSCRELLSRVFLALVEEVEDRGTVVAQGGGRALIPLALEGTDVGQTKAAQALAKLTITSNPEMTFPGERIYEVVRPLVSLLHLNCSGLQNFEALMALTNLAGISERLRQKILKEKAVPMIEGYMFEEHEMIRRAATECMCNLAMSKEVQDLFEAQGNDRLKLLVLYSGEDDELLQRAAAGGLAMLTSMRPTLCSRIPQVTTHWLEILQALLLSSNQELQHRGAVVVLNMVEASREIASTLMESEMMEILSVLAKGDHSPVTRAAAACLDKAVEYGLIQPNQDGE
inactive: lapatinib -0.006 | pictilisib -0.026 | crizotinib -0.045 | [1] 0.019 | duvelisib -0.003 | gandotinib -0.111 | tozasertib 0 | doramapimod 0.027 | bafetinib -0.018 | [2] 0.021 | nilotinib -0.007 | [3] 0.003 | dasatinib -0.051 | [4] 0.018 | [5] 0.016 | quisinostat -0.047 | tipifarnib -0.015 | [6] 0.03 | [7] 0.016 | [8] -0.001

ZC3HC1 (UniProt Q86WB0)
Sequence of UniProt Q86WB0 (Q86WB0 whole entry, looked up): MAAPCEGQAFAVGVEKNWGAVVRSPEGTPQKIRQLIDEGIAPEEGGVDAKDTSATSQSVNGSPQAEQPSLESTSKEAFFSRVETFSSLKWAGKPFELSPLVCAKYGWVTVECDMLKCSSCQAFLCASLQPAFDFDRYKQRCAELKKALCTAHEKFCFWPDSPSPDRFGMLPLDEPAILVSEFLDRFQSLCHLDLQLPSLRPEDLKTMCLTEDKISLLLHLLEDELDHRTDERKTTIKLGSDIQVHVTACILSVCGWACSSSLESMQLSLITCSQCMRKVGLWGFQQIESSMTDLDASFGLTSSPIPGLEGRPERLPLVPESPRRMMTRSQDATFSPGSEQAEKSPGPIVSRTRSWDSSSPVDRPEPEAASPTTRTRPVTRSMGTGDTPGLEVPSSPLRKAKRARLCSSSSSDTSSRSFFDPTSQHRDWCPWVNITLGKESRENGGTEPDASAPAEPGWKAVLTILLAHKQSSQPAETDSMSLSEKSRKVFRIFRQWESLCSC
inactive: lapatinib 0.042 | pictilisib 0.001 | crizotinib 0.023 | duvelisib 0.013 | gandotinib -0.082 | tozasertib -0.036 | doramapimod 0.025 | bafetinib -0.019 | [2] -0.094 | nilotinib -0.013 | [3] -0.005 | dasatinib 0.029 | [4] 0.007 | [5] -0.009 | quisinostat -0.033 | tipifarnib -0.03 | [6] 0.025 | [7] 0.017 | [8] 0.024
active: [1] 0.222

USP8 (UniProt P40818)
Sequence of UniProt P40818 (P40818 whole entry, looked up): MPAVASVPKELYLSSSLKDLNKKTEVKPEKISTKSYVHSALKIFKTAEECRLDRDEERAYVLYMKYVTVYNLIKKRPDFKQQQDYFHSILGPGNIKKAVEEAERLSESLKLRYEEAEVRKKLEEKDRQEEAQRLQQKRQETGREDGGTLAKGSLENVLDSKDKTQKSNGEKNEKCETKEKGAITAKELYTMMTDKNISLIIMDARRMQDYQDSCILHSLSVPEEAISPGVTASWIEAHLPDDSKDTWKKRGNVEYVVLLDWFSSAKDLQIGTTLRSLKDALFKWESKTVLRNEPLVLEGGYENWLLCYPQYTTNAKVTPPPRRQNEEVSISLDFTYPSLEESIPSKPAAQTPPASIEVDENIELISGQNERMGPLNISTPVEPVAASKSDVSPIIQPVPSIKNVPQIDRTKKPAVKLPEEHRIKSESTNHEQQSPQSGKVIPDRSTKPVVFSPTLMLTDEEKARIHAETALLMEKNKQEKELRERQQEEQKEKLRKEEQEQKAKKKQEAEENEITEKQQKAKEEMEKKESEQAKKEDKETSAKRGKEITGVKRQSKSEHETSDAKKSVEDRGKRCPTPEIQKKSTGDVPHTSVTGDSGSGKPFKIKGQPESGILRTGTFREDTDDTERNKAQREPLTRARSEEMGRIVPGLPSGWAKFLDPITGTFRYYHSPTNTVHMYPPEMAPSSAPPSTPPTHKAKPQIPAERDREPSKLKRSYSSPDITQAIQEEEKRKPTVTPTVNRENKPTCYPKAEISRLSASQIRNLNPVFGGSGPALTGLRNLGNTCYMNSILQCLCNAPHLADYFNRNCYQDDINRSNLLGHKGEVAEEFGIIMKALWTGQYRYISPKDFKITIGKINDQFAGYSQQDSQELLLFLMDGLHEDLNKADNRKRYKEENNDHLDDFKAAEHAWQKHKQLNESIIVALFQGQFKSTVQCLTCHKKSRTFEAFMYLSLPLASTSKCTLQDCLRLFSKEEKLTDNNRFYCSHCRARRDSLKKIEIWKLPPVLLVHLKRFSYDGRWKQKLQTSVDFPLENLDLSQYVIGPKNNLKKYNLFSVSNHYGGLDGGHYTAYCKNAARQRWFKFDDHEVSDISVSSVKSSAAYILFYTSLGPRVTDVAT
inactive: lapatinib -0.011 | pictilisib -0.048 | crizotinib -0.009 | [1] 0.002 | duvelisib -0.023 | gandotinib -0.077 | tozasertib -0.013 | doramapimod 0.001 | bafetinib -0.026 | [2] 0.017 | nilotinib -0.014 | [3] -0.007 | dasatinib 0.005 | [4] 0.042 | [5] 0.024 | quisinostat -0.015 | tipifarnib -0.01 | [6] 0.016 | [7] -0.016 | [8] 0.026
